PfHsp40 rescue: compounds rescuing yeast from Plasmodium falciparum HSP40 toxicity | AID 504582 | hit rate 0.68% among 340,000 | growth rescue, % at 12.5 µM | S. cerevisiae expressing PfHsp40, growth rescue, ATP luminescence; in the data active = growth rescue above about 28%, passing the limit was not always enough; inconclusive = no clear call, values can overlap the other calls;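 also: yeast W303a lacking pdr1 and pdr3 grown in galactose medium; growth measured after three days at 30 °C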
MazEF act: activators of E. coli MazEF toxin-antitoxin RNase. P0AE70. activation, % at 20 µM. FAM/BHQ RNA-DNA oligo cleavage fluorescence, 5 h. hit rate 0.32% among 350,000; in the data active = activation above about 50%
Target sequence (P0AE70 whole entry, looked up): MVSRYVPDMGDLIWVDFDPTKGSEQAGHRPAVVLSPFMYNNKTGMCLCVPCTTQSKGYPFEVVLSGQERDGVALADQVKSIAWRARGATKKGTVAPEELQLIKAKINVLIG
Bead autofluor: counter-screen for toxin protease inhibitors: compound fluorescence. compound autofluorescence counterscreen, microsphere flow cytometry; active compounds read high. fluorescence intensity (test concentration not listed). hit rate 3.1% among 360,000; in the data active = fluorescence intensity above about 16000; inconclusive = no clear call, values can overlap the other calls
Anthrax LF inh2: anthrax lethal factor protease inhibition; hit rate 0.12% among 360,000; multiplex microsphere protease cleavage assay, LF; inhibition, % at 10 µM; P15917; also: plate controls were buffer without enzyme for full effect and enzyme alone for no effect
BoNT A protease: blocks Botulinum neurotoxin A light chain protease; multiplex microsphere protease substrate cleavage, flow cytometry; inhibition, % at 10 µM; hit rate 0.17% among 360,000; AID 588499; also: plate controls were buffer without enzyme for full effect and enzyme alone for no effect
BoNT F protease: BoNT F light chain protease inhibition; Multiplex microsphere protease cleavage assay, flow cytometry; inhibition, % at 10 µM; hit rate 0.22% among 360,000; AID 588497; in the data active = inhibition above about 35%, passing the limit was not always enough; inconclusive = no clear call, values can overlap the other calls; also: plate controls were buffer without enzyme for full effect and enzyme alone for no effect
* marks the source's active call; other numbers are inactive results; u = inconclusive; x = no result given. In the library only some 4.3% were active in any assay of this set; here they are far more common. Rule as the data show it, unless noted: active = inhibition above about 30%; inconclusive = no clear call, values can overlap the other calls; inactive = below that.

SMILES	PfHsp40 rescue	MazEF act	Bead autofluor	Anthrax LF inh2	BoNT A protease	BoNT F protease
CCOC(=O)COc1c(Cl)cc(C2NC(=S)NC(c3ccccc3)=C2C(C)=O)cc1OC (stereo unspecified)	-0.3	-8.2	2497	-0.1	0.1	0.8
O=C(NCc1ccccc1OC(F)(F)F)C1CCC(=O)N(CCCN2CCOCC2)C1 (stereo unspecified)	x	7.3	3387	2.0	0.8	-0.2
O=C(/C=C/c1ccc(Br)cc1)NC1CCCCCC1	1.4	8.4	21525*	1.4	-1.7	-0.2
Cc1onc(-c2ccccc2)c1C(=O)Nc1nc2c(s1)CCCC2	2.7	-2.0	8517	9.0	0.7	-3.0
COc1ccccc1NC(=O)CN1CCN(c2ccccn2)CC1	1.0	-3.9	20530*	-2.0	-1.3	-1.2
CC(O)(c1cccnc1)c1nc(-c2ccc(S(C)(=O)=O)cc2)cs1 (stereo unspecified)	x	x	3879	-6.3	-1.1	-2.9
CCn1c(COc2cccc(OC)c2)nnc1SCC(=O)Nc1cc(OC)ccc1OC	0.9	3.1	23149*	-9.7	-1.7	-3.6
O=C(c1ccc2c(c1)OCCCO2)c1cccs1	1.4	3.3	22559*	-1.0	u	-4.3
CCOC(=O)Cc1c(C)nc2c(C#N)c[nH]n2c1=O	-1.3	-12.7	23050*	2.7	-1.0	-1.5
CCOC(=O)N1CCN(C(=O)CN(c2cccc(OC)c2)S(C)(=O)=O)CC1	1.0	-6.1	19270*	3.7	u	3.6
CC(C)(C)N(Cc1ccccc1)C(=O)COC(=O)c1ccc2ccccc2n1	0.0	3.1	3794	0.0	-0.8	-11.2
COc1ccc(OC(=O)c2cccc(S(=O)(=O)N3CCCC3)c2)cc1	1.2	-0.6	24453*	-3.0	-4.7	-5.3
O=C(/C=C/c1ccc([N+](=O)[O-])cc1)NCCSc1ccccc1	4.5	-0.3	23722*	-1.3	u	-2.6
CCCCNC(=O)C1(C)CCCCN1C(=O)c1csnn1 (stereo unspecified)	x	x	3376	-1.8	0.3	-3.5
Cc1ccc(NC(=O)CSc2nnc(COc3ccccc3F)n2N)cc1S(=O)(=O)N1CCOCC1	-0.1	-7.3	8560	9.2	2.8	2.1
O=S(=O)(Nc1ncccn1)c1ccc(NC(=S)Nc2ccccc2Cl)cc1	0.1	3.1	3559	-0.1	-1.6	-7.8
COc1ccccc1C(=O)NCCN1CCCC1	x	-1.3	4092	-5.1	0.6	-6.5
C=CCC[C@@H](Cc1ccc(F)cc1)C(=O)OC[C@@H]1CCCN1C(=O)[C@H](CC=C)CC(=O)N[C@H](CO)Cc1ccccc1	45.4*	7.7	3644	-3.4	-0.4	-6.8
CCCC/C(O)=C1\C(=O)CC(C)(C)CC1=Nc1ccccc1OC	1.8	-3.7	20312*	-1.4	-0.3	-1.0
COc1ccc(NC(=O)C2CC(=O)N(CCc3ccc(Cl)cc3)C2)cc1 (stereo unspecified)	-0.7	4.4	5447	-1.1	-2.2	-4.5
CCCCn1c(O)c(C(CC)=NCc2cc(OC)cc(OC)c2)c(=O)[nH]c1=O	-0.1	1.5	22230*	-2.4	0.5	1.1
COc1ccc(C(=O)Nc2nc3c(s2)Cc2cc(OC)ccc2-3)cc1	1.1	1.7	2805	-4.4	0.1	-7.5
O=C(COc1ccccc1)NC1CCN(Cc2ccccc2)CC1	0.9	3.1	17241*	-1.4	u	-1.3
Cc1cc(OCC(=O)OC(C)C(=O)NC2CC2)c(C(C)C)cc1Cl (stereo unspecified)	x	3.4	3948	-3.0	0.3	-7.3
O=CN1CCC(=O)N(Cc2ccccc2)c2ccccc21	1.3	-0.3	24835*	-1.8	u	-5.7
SMILES	PfHsp40 rescue	MazEF act	Bead autofluor	Anthrax LF inh2	BoNT A protease	BoNT F protease
Cc1cc(Br)ccc1OCCCCNCCO	1.0	2.3	21727*	-1.3	-6.7	-9.4
CC(c1ccccc1)N1CCn2c(nc3cc(NC(=O)NC4CCCCC4)ccc32)C1 (stereo unspecified)	7.2	11.1	19391*	-6.4	12.7	-22.3
Cc1ccc(S(=O)(=O)/C(C#N)=C/c2c(N3CCC(C(N)=O)CC3)nc3c(C)cccn3c2=O)cc1	3.2	-12.5	8291	12.2	2.6	9.6
Cc1cc(NC(=O)CSc2nnc(Cc3ccccc3)n2C)no1	-0.1	0.3	3862	0.4	0.1	-4.6
COc1ccc(Nc2nc3ccccc3nc2NS(=O)(=O)c2cccs2)c(OC)c1	0.0	-4.5	4658	-3.6	-0.1	-6.6
O=C(Cc1noc2ccccc12)Nc1ccc2ccccc2c1	1.7	2.8	21952*	-3.1	0.6	-1.4
CCCCC(=O)N1CCCC(C(=O)OCC)C1 (stereo unspecified)	-0.3	2.0	22655*	-0.6	-0.6	-0.2
COc1cc(OC)cc(C(=O)N[C@H](C(=O)NCCc2ccc(S(N)(=O)=O)cc2)C(C)C)c1	0.4	-0.5	u	-6.9	-2.7	-19.2
Cc1cccc(CCNC(=O)C2CCN(S(=O)(=O)c3cccc4cccnc34)CC2)c1	-0.3	-3.5	4711	0.5	-0.7	-0.8
COc1nc(NC(C)(C)C)nc(Oc2ccc(=O)n(-c3ccccc3)n2)n1	0.4	5.7	21751*	0.4	-0.2	-0.6
N#Cc1nc(Cc2cccc3ccccc23)oc1NCC1CCCO1 (stereo unspecified)	0.0	-14.3	21943*	-6.2	0.6	-2.7
COc1ccc(N2CCN(S(=O)(=O)c3cccc(C(F)(F)F)c3)CC2)cc1	0.8	-0.1	20076*	-11.0	0.8	-4.4
NC(=O)CCCCC(=O)OCCCc1cccs1	-0.9	1.2	16230*	0.5	-0.7	1.1
Cc1csc2nc(O)c(C(=O)NC3CCCCC3)c(=O)n12	164.7*	3.4	5457	4.4	1.1	2.5
COCCCNC(=O)Cn1nc(-c2ccccc2OC)ccc1=O	-1.2	-3.6	3014	1.2	0.2	3.9
Cc1ccc(Nc2c(-c3ccccc3O)nc3cnccn23)cc1	57.8*	11.3	3337	-1.2	-1.0	-7.9
O=C(CN1CC[n+]2c(-c3cccs3)csc21)c1ccc(-c2ccccc2)cc1	400.8*	12.1	3193	-4.3	-0.3	-12.3
CCC1CN(C(=O)N2CCC(C(=O)NCc3cc(OC)c(OC)c(OC)c3)CC2)c2ccccc2O1 (stereo unspecified)	-0.6	7.9	5547	0.6	-0.3	-3.9

High-throughput results (PubChem)
